Laboratory results as given in the supplement of paper PMC10037445.
In all, about 2,900 compounds were measured (“NF-kB SEAP reporter activity, fold change vs agonist alone”: median about 0.99, highest 2% from about 2.6 on). Many of the other results were omitted from the sample, so the highest values are more common in it than they were.

Legend:
RAW-Dual [1] = test: NF-kB SEAP reporter activity, fold change vs agonist alone; cytotoxicity flag (confluency mask): not cytotoxic; higher = enhanced NF-kB activity
Procedure, shortened: (§1)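 Reporter activity is given as fold change relative to agonist-alone wells. To measure it, 50 nL of library stock was pin-tooled onto RAW-Dual macrophages (50,000 cells/well, DMEM, 384-well plates), a PRR agonist followed 1 h later, and cells stayed at 37 °C, 5% CO2. Twenty hours on, supernatant was assayed for IRF (QuantiLuc luminescence) and NF-κB (QuantiBlue, 620 nm absorbance), and wells under 70% of agonist-control IncuCyte confluency in both mask sets were marked cytotoxic.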

RAW-Dual [2] = test: NF-kB SEAP reporter activity, fold change vs agonist alone; higher = enhanced NF-kB activity
Procedure, shortened: as §1

RAW-Dual [3] = test: NF-kB SEAP reporter activity, fold change vs agonist alone; cytotoxicity flag (confluency mask): cytotoxic (confluency <70% of control); higher = enhanced NF-kB activity
Procedure, shortened: as §1

[4] = agonist: ODN 1826 (TLR9) 0.5 ug/mL
[5] = agonist: Pam2CSK4 (TLR2/6) 0.1 ug/mL
[6] = agonist: Pam3CSK4 (TLR2/1) 0.1 ug/mL
[7] = library stock concentration (final ~1000-fold dilution): 10 mM, cytotoxicity flag (confluency mask): not cytotoxic, agonist: Imiquimod (TLR7) […]
[8] = library stock concentration (final ~1000-fold dilution): 10 mM, cytotoxicity flag (confluency mask): not cytotoxic, agonist: MPLA (TLR4) […]
[9] = library stock concentration (final ~1000-fold dilution): 10 mM, cytotoxicity flag (confluency mask): cytotoxic (confluency <70% of control), agonist: Imiquimod (TLR7) […]
[10] = library stock concentration (final ~1000-fold dilution): 10 mM, cytotoxicity flag (confluency mask): cytotoxic (confluency <70% of control), agonist: MPLA (TLR4) […]

Structure (SMILES): Oc1cc(CNC(=S)/C=C/c2cc(O)c(O)c(Br)c2)cc(O)c1O (library stock concentration (final ~1000-fold dilution): 10 mM)
- NF-kB SEAP reporter activity (RAW-Dual [1]; agonist: LPS (TLR4) 0.1 ug/mL): 3.51
- NF-kB SEAP reporter activity (RAW-Dual [1]; [4]): 2.77
- NF-kB SEAP reporter activity (RAW-Dual [1]; [5]): 1.67
- NF-kB SEAP reporter activity (RAW-Dual [1]; [6]): 0.821

Structure (SMILES): Oc1cc(CNC(=S)/C=C/c2cc(O)c(O)c(Br)c2)cc(O)c1O
- NF-kB SEAP reporter activity (RAW-Dual [2]; [7]): 1.78
- NF-kB SEAP reporter activity (RAW-Dual [2]; [8]): 2.29

Structure (SMILES): Cc1cc2c(F)c(Oc3ncnn4cc(OCC(C)OC(=O)C(C)N)c(C)c34)ccc2[nH]1 (stereo not given) (library stock concentration (final ~1000-fold dilution): 10 mM)
- NF-kB SEAP reporter activity (RAW-Dual [3]; agonist: LPS (TLR4) 0.1 ug/mL): 1.52
- NF-kB SEAP reporter activity (RAW-Dual [3]; [4]): 0.94
- NF-kB SEAP reporter activity (RAW-Dual [3]; [5]): 0.759
- NF-kB SEAP reporter activity (RAW-Dual [3]; [6]): 1.13

Structure (SMILES): Cc1cc2c(F)c(Oc3ncnn4cc(OCC(C)OC(=O)C(C)N)c(C)c34)ccc2[nH]1 (stereo not given)
- NF-kB SEAP reporter activity (RAW-Dual [2]; [9]): 1.98
- NF-kB SEAP reporter activity (RAW-Dual [2]; [10]): 1.72

Structure (SMILES): Nc1ccn(CC(CO)OCP(=O)(O)O)c(=O)n1 (stereo not given)
- NF-kB SEAP reporter activity (RAW-Dual [2]; library stock concentration (final ~1000-fold dilution): 10 mM water, cytotoxicity flag (confluency mask): not cytotoxic, agonist: Imiquimod (TLR7) […]): 0.956
- NF-kB SEAP reporter activity (RAW-Dual [2]; library stock concentration (final ~1000-fold dilution): 10 mM water, cytotoxicity flag (confluency mask): not cytotoxic, agonist: MPLA (TLR4) […]): 1.04

Structure (SMILES): Nc1ccn(CC(CO)OCP(=O)(O)O)c(=O)n1 (stereo not given) (library stock concentration (final ~1000-fold dilution): 10 mM water)
- NF-kB SEAP reporter activity (RAW-Dual [1]; agonist: LPS (TLR4) 0.1 ug/mL): 1.2
- NF-kB SEAP reporter activity (RAW-Dual [1]; [4]): 1.23
- NF-kB SEAP reporter activity (RAW-Dual [1]; [5]): 1.32
- NF-kB SEAP reporter activity (RAW-Dual [1]; [6]): 1.29

Structure (SMILES): O=C(c1cn(Cc2cncn2Cc2ccc(Br)cc2)cc1-c1cccc2ccccc12)N1CCOCC1
- NF-kB SEAP reporter activity (RAW-Dual [2]; [7]): 1.35
- NF-kB SEAP reporter activity (RAW-Dual [2]; [8]): 1.46

Structure (SMILES): O=C(c1cn(Cc2cncn2Cc2ccc(Br)cc2)cc1-c1cccc2ccccc12)N1CCOCC1 (library stock concentration (final ~1000-fold dilution): 10 mM)
- NF-kB SEAP reporter activity (RAW-Dual [1]; agonist: LPS (TLR4) 0.1 ug/mL): 2.82
- NF-kB SEAP reporter activity (RAW-Dual [1]; [4]): 1.54
- NF-kB SEAP reporter activity (RAW-Dual [1]; [5]): 0.96
- NF-kB SEAP reporter activity (RAW-Dual [1]; [6]): 1.16

Structure (SMILES): O=C1NC(=O)C(c2cn3c4c(cccc24)CCC3)C1c1c[nH]c2ccccc12 (stereo not given) (library stock concentration (final ~1000-fold dilution): 10 mM)
- NF-kB SEAP reporter activity (RAW-Dual [1]; agonist: LPS (TLR4) 0.1 ug/mL): 3.41
- NF-kB SEAP reporter activity (RAW-Dual [1]; [4]): 2.7
- NF-kB SEAP reporter activity (RAW-Dual [1]; [5]): 1.49
- NF-kB SEAP reporter activity (RAW-Dual [1]; [6]): 1.4

Structure (SMILES): O=C1NC(=O)C(c2cn3c4c(cccc24)CCC3)C1c1c[nH]c2ccccc12 (stereo not given)
- NF-kB SEAP reporter activity (RAW-Dual [2]; [7]): 2.44
- NF-kB SEAP reporter activity (RAW-Dual [2]; [8]): 1.84

Structure (SMILES): Cl.Clc1cccc(-c2nnnn2Cc2cccnc2)c1Cl (library stock concentration (final ~1000-fold dilution): 10 mM)
- NF-kB SEAP reporter activity (RAW-Dual [1]; agonist: LPS (TLR4) 0.1 ug/mL): 1.07
- NF-kB SEAP reporter activity (RAW-Dual [1]; [4]): 0.95
- NF-kB SEAP reporter activity (RAW-Dual [1]; [5]): 1.04
- NF-kB SEAP reporter activity (RAW-Dual [1]; [6]): 0.958

Structure (SMILES): Cl.Clc1cccc(-c2nnnn2Cc2cccnc2)c1Cl
- NF-kB SEAP reporter activity (RAW-Dual [2]; [7]): 1
- NF-kB SEAP reporter activity (RAW-Dual [2]; [8]): 1.06

Structure (SMILES): CC1COC2Cn3cc(C(=O)NCc4ccc(F)cc4F)c(=O)c(O)c3C(=O)N12 (stereo not given)
- NF-kB SEAP reporter activity (RAW-Dual [2]; [7]): 0.969
- NF-kB SEAP reporter activity (RAW-Dual [2]; [8]): 1.11

Structure (SMILES): CC1COC2Cn3cc(C(=O)NCc4ccc(F)cc4F)c(=O)c(O)c3C(=O)N12 (stereo not given) (library stock concentration (final ~1000-fold dilution): 10 mM)
- NF-kB SEAP reporter activity (RAW-Dual [1]; agonist: LPS (TLR4) 0.1 ug/mL): 1.38
- NF-kB SEAP reporter activity (RAW-Dual [1]; [4]): 1.03
- NF-kB SEAP reporter activity (RAW-Dual [1]; [5]): 0.808
- NF-kB SEAP reporter activity (RAW-Dual [1]; [6]): 0.866

Structure (SMILES): Cc1cc(Nc2ncc3c(n2)N(C)C(=O)N(c2cc(NC(=O)c4cccc(C(F)(F)F)c4)ccc2C)C3)n(C)n1
- NF-kB SEAP reporter activity (RAW-Dual [2]; [9]): 0.128
- NF-kB SEAP reporter activity (RAW-Dual [2]; [10]): 0.265

Structure (SMILES): CCC(=O)Nc1cccc(Oc2nc(Nc3ccc(N4CCN(C)CC4)cc3OC)ncc2Cl)c1
- NF-kB SEAP reporter activity (RAW-Dual [2]; [9]): 1.1
- NF-kB SEAP reporter activity (RAW-Dual [2]; [10]): 1.7

Structure (SMILES): CCC1C(=O)N(C)c2cnc(Nc3ccc(C(=O)NC4CCN(C)CC4)cc3OC)nc2N1C1CCCC1 (stereo not given) (library stock concentration (final ~1000-fold dilution): 10 mM)
- NF-kB SEAP reporter activity (RAW-Dual [3]; agonist: LPS (TLR4) 0.1 ug/mL): 0.276
- NF-kB SEAP reporter activity (RAW-Dual [3]; [4]): 1.3
- NF-kB SEAP reporter activity (RAW-Dual [3]; [5]): 1.54
- NF-kB SEAP reporter activity (RAW-Dual [3]; [6]): 3.64

Structure (SMILES): C=CC(=O)Nc1cccc(Nc2nc(Nc3ccc(NC4CN(CCF)C4)cc3OC)ncc2C(F)(F)F)c1
- NF-kB SEAP reporter activity (RAW-Dual [2]; [7]): 1.26
- NF-kB SEAP reporter activity (RAW-Dual [2]; [8]): 1.53

Structure (SMILES): COc1cc(C(=O)NC2CCN(C)CC2)ccc1Nc1ncc2c(n1)N(C1CCCC1)CC(F)(F)C(=O)N2C (library stock concentration (final ~1000-fold dilution): 10 mM)
- NF-kB SEAP reporter activity (RAW-Dual [3]; agonist: LPS (TLR4) 0.1 ug/mL): 5.16
- NF-kB SEAP reporter activity (RAW-Dual [3]; [4]): 0.745
- NF-kB SEAP reporter activity (RAW-Dual [3]; [5]): 1.3
- NF-kB SEAP reporter activity (RAW-Dual [3]; [6]): 3.04

Structure (SMILES): CCC1C(=O)N(C)c2cnc(Nc3ccc(C(=O)NC4CCC(N5CCN(CC6CC6)CC5)CC4)cc3OC)nc2N1C(C)C (stereo not given)
- NF-kB SEAP reporter activity (RAW-Dual [2]; [7]): 0.55
- NF-kB SEAP reporter activity (RAW-Dual [2]; [8]): 0.684

Structure (SMILES): Cc1cc(Nc2ncc3c(n2)N(C)C(=O)N(c2cc(NC(=O)c4cccc(C(F)(F)F)c4)ccc2C)C3)n(C)n1 (library stock concentration (final ~1000-fold dilution): 10 mM)
- NF-kB SEAP reporter activity (RAW-Dual [3]; agonist: LPS (TLR4) 0.1 ug/mL): 0.283
- NF-kB SEAP reporter activity (RAW-Dual [3]; [4]): 0.186
- NF-kB SEAP reporter activity (RAW-Dual [3]; [5]): 0.0623
- NF-kB SEAP reporter activity (RAW-Dual [3]; [6]): 0.124

Structure (SMILES): COc1cc(OC2CCN(C)CC2)ccc1Nc1ncc2c(n1)n(C1CCCC1)c(=O)n2C (library stock concentration (final ~1000-fold dilution): 10 mM)
- NF-kB SEAP reporter activity (RAW-Dual [1]; agonist: LPS (TLR4) 0.1 ug/mL): 1.17
- NF-kB SEAP reporter activity (RAW-Dual [1]; [4]): 0.955
- NF-kB SEAP reporter activity (RAW-Dual [1]; [5]): 0.964
- NF-kB SEAP reporter activity (RAW-Dual [1]; [6]): 1.16

Structure (SMILES): CCC(=O)Nc1cccc(Oc2nc(Nc3ccc(N4CCN(C)CC4)cc3OC)ncc2Cl)c1 (library stock concentration (final ~1000-fold dilution): 10 mM)
- NF-kB SEAP reporter activity (RAW-Dual [3]; agonist: LPS (TLR4) 0.1 ug/mL): 1.65
- NF-kB SEAP reporter activity (RAW-Dual [3]; [4]): 0.875
- NF-kB SEAP reporter activity (RAW-Dual [3]; [5]): 0.603
- NF-kB SEAP reporter activity (RAW-Dual [3]; [6]): 1.02
